From PubChem BioAssay AID1497 (Sanford-Burnham Center for Chemical Genomics, 2009)
Out of some 93,000 compounds screened, about 500 (0.54%) were called active.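 The calls were made as follows: active = primary inhibition of 50% or more at 10 µM, then 40% or more on retest; inactive = the rest.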 Many of the other results were omitted from the sample, so actives are more common in it than they were.

The molecules below were run against Integrin beta-2 (Homo sapiens) + Integrin alpha-M (Homo sapiens) (UniProt P05107+P11215) (assay: inhibitors of CD11b/CD18 adhesion to fibrinogen, primary screen, K562 cells, luminescence (AID 1497)). Conditions: ATPlite luminescence, at 10 µM, hits give high values, Mn2+ added to activate the integrin.
Chain of Integrin beta-2 (Homo sapiens) + Integrin alpha-M (Homo sapiens) (P05107 whole entry, looked up, other chains not shown): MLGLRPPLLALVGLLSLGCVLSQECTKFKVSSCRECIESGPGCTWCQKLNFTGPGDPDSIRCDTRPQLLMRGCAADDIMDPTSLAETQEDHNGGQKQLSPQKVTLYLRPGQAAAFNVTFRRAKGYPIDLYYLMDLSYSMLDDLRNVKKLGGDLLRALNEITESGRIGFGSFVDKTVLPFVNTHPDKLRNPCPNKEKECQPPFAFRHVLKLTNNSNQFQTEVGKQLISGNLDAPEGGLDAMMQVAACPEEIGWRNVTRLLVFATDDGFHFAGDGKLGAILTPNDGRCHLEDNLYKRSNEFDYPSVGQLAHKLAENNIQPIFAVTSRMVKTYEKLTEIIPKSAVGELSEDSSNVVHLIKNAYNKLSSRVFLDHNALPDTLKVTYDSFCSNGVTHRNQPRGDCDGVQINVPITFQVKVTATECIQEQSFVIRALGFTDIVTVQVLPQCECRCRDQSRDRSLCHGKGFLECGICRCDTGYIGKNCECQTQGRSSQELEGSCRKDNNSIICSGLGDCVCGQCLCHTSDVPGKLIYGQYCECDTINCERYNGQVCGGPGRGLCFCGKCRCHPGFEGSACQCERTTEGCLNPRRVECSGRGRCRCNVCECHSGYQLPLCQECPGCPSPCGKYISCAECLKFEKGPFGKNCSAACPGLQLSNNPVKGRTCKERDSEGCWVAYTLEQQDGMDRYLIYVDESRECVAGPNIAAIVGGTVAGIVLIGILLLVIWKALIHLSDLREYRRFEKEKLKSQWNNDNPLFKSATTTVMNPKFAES

Row | Structure (SMILES) | inhibition
1 | CN(Cc1cccs1)C(=O)Cc1c[nH]c2ccccc12 | -17.9% (inactive)
2 | Cc1ccc(-c2cc(N)on2)cc1 | -5.1% (inactive)
3 | Cc1cc(Br)ccc1SCC(=O)OCC(=O)NCc1ccc2c(c1)OCO2 | 10.7% (inactive)
4 | COc1ccccc1CN(C)C(=O)C1(c2ccc(Cl)cc2)CC1 | 11.8% (inactive)
5 | CCCN(CC1COc2ccccc2O1)C(=S)Nc1ccc(C)cc1 (stereo unspecified) | 9.6% (inactive)
6 | O=C(CC(O)(C(F)(F)F)C(F)(F)F)Nc1ccc(Cl)c(Cl)c1 | 89.5% (active)
7 | CCC(=O)Nc1ccc2c(c1)nc(CCN1CCN(C)CC1)n2C | 3.3% (inactive)
8 | COc1ccc(C(=O)Nc2ccccc2C(=O)N/N=C/c2ccc(O)c(OC)c2)cc1 | 106% (inactive)
9 | O=C(Nc1cccc(F)c1)c1coc(=O)c(Br)c1 | -10.2% (inactive)
10 | COc1ccc(C(=O)Nc2ccccc2C(=O)N/N=C/c2ccccc2OC)cc1 | 65.1% (active)
11 | COC(=O)c1c(C)oc2ccc(N(C(=O)Oc3ccccc3)S(=O)(=O)c3ccccc3)cc12 | 2.5% (inactive)
12 | Cc1csc(=Nc2ccccc2)n1CCO | -4.3% (inactive)
13 | COc1ccc(C(CC(=O)Nc2ccc(C)cc2)NC(=O)C(F)(F)F)cc1 (stereo unspecified) | -24.1% (inactive)
14 | O=C(CSc1nc2ccccc2c(=O)n1CCCO)N1CCc2ccccc21 | 21.1% (inactive)
15 | Cc1nc(CNS(=O)(=O)c2ccc(Oc3ccccc3)cc2)cs1 | 91.7% (active)
16 | C/C(=N\NS(=O)(=O)c1ccc(Cl)cc1)c1ccc(NC(=O)c2ccco2)cc1 | -3.6% (inactive)
17 | Cc1cc2ncn(CCCCOc3ccccc3)c2cc1C | 63.9% (active)
18 | CC(C)Nc1nnc(SCC(=O)/C=C2\N(C)c3ccccc3C2(C)C)s1 | 21.6% (inactive)
19 | CCOCCCNC(=O)C(=O)NCCCOCC | -3% (inactive)
20 | Cc1ccc(-n2ncc3c(N4CCN(c5ccc(F)cc5)CC4)ncnc32)c(C)c1 | 39.7% (inactive)
21 | OC(COCC1COc2ccccc2O1)CN1CCN(c2ccc(F)cc2)CC1 (stereo unspecified) | -1.1% (inactive)
22 | Cc1nc(CNS(=O)(=O)c2cccnc2)cs1 | -2.1% (inactive)
23 | COc1ccc(CCNC(=O)CCn2c(=O)oc3ccccc32)cc1OC | -58.2% (inactive)
24 | O=C(OCc1ccc(Br)cc1)c1cccc(-c2nnc(-c3ccccc3)o2)c1 | 6.5% (inactive)

Row | Structure (SMILES) | inhibition
25 | COCCOCCn1cnc2ccccc21 | 2.3% (inactive)
26 | Cc1nn(CCOc2ccccc2)c(=O)n1-c1ccccc1F | -0.4% (inactive)
27 | CCOC(=O)c1c(NC(=O)C2CCN(S(=O)(=O)c3ccc(Cl)cc3)CC2)sc2c1CCCC2 | -25.4% (inactive)
28 | Cc1cc(N2CCN(Cc3ccc4c(c3)OCO4)CC2)n2ncnc2n1 | -10.2% (inactive)
29 | O=C(COC(=O)c1ccc(Cl)nc1)NCc1ccc2c(c1)OCO2 | 4.3% (inactive)
30 | N/C(=N\OC(=O)Nc1ccc(Cl)c(Cl)c1)c1ncc(C(F)(F)F)cc1Cl | -4.4% (inactive)
31 | CCOC(=O)c1sc(NC(=O)CSc2ncccn2)c(C#N)c1C | -4.4% (inactive)
32 | Cc1cc([N+](=O)[O-])ccc1NC(=O)C1CCCO1 (stereo unspecified) | 24.2% (inactive)
33 | Cc1ccc(-c2nn(-c3ccccc3)cc2C(=O)Nc2cccc(S(=O)(=O)N3CCOCC3)c2)cc1 | -5.6% (inactive)
34 | OCC(CO)(CO)NCc1ccc(-c2ccccc2)cc1 | 3.8% (inactive)
35 | CCc1nnc(NC(=O)C2CC(=O)N(c3ccc4c(c3)OCCO4)C2)s1 (stereo unspecified) | 12.3% (inactive)
36 | Cc1nc2c(-c3ccccc3)c(C)[nH]n2c(=O)c1Cl | -1.6% (inactive)
37 | N#C/C(=C/c1cccc([N+](=O)[O-])c1)c1nnc2n1CCCCC2 | 2.5% (inactive)
38 | CC(C)C(=O)Nc1cccc(NC(=O)c2ccc([N+](=O)[O-])cc2Cl)c1 | -3.1% (inactive)
39 | Cc1ccc(NC(=O)CC2C(=O)N(Cc3ccccc3)C(=S)N2NC(=O)c2cccc(F)c2)c(C)c1 (stereo unspecified) | 1.5% (inactive)
40 | CCN(C(=O)COC(=O)c1c(NC(C)=O)sc(C)c1C)C1CCS(=O)(=O)C1 (stereo unspecified) | 25.9% (inactive)
41 | CCc1nc(C)cn1S(=O)(=O)c1cc(OC)c(C)cc1C | 51.2% (active)
42 | COc1ccc(NS(=O)(=O)c2ccc(NC(=S)NC(=O)/C=C/c3ccc(C)cc3)cc2)nn1 | -15% (inactive)
43 | CCCCCCc1cc2cc(-c3nnc(-c4ccccc4)o3)c(=O)oc2cc1O | 94% (active)
44 | CN(C)S(=O)(=O)c1cccc(NC(=S)N/N=C/C(=O)c2ccccc2)c1 | 14% (inactive)
45 | COC(=O)Cc1ccc(NC(=S)NCc2ccccc2)cc1 | 0.4% (inactive)
46 | CCOC(=O)c1cc(NC(=O)c2cccnc2)cc(C(=O)OCC)c1 | -52.6% (inactive)
47 | Cc1nc2ccccc2cc1O | 20.1% (inactive)
48 | CCOC(=O)CSC1=C(C#N)C(c2sccc2C)CC(=O)N1 (stereo unspecified) | 56.1% (active)

Row | Structure (SMILES) | inhibition
49 | COC(=O)c1ccc(C(=O)OC)c(NC(=S)N2CCN(c3cc(Cl)ccc3C)CC2)c1 | 5.6% (inactive)
50 | FC(F)Oc1ccccc1NC(=S)Nc1cccc(Cl)c1Cl | 64.3% (inactive)
51 | Cc1ccccc1NC(=O)CSC1=NCCN1 | -19.9% (inactive)
52 | COc1ccccc1OCCC(=O)OCC(=O)NCc1ccccc1 | 5% (inactive)
53 | Cc1[nH]n(-c2cccc(Cl)c2)c(=O)c1/C=N/n1c(C)nc2ccccc2c1=O | 16.1% (inactive)
54 | CC(=O)N1CCN(C(=O)c2cccc(S(=O)(=O)Nc3ccc(C)cc3)c2)CC1 | -4.1% (inactive)
55 | Cc1c(C(=O)OC(C)C)sc(NC(=O)c2cccnc2)c1C#N | 86% (active)
56 | O=C(Nc1ccccc1)c1cccnc1Nc1ccccc1 | -10.2% (inactive)
57 | CCCCCCCCC(=O)NCCOc1ccccc1 | 2.8% (inactive)
58 | CCCC/C(C)=N/NC(=O)NC1CCCCC1 | 5.3% (inactive)
59 | CCCn1c(SCC(=O)Nc2ccc(C)c(S(=O)(=O)N3CCOCC3)c2)n[nH]c1=O | -10.9% (inactive)
60 | CN(C(=O)c1c(Cl)cnn1C)C12CC3CC(CC(C3)C1)C2 | -23% (inactive)
61 | O=C(CSc1ccc2nnc(-c3ccccc3)n2n1)N1CCCc2ccccc21 | 29.7% (inactive)
62 | Cc1cccc(NC(=O)Cn2c(=O)n(Cc3ccccc3)c(=O)c3c(C)c(C)sc32)c1 | -17.5% (inactive)
63 | COc1ccc(C2Nc3ccccc3C(=O)N2c2ccc(F)cc2)cc1Cn1nnc2ccccc21 (stereo unspecified) | 12.2% (inactive)
64 | COc1ccc(C(=O)Nc2ccc(CN3CCOCC3)cc2)cc1 | -3.3% (inactive)
65 | Cc1ccc(Nc2nc(-c3sc(NC(=O)c4ccccc4)nc3C)cs2)cc1 | 16.8% (inactive)
66 | Cc1nn(-c2ccccc2)c(C)c1/C=C/C(=O)OC(C)C(N)=O (stereo unspecified) | -9.1% (inactive)
67 | Cc1cccc(CC(=O)N2CCN=C2SCc2ccc([N+](=O)[O-])cc2)c1 | -1.1% (inactive)
68 | CN1CCN(c2ccc(S(=O)(=O)Nc3ccccc3)cc2[N+](=O)[O-])CC1 | 31% (inactive)
69 | Cc1ccc(-n2c(C)cc(C(=O)CSc3nnc4ccccn34)c2C)cc1 | 23.4% (inactive)
70 | Cc1cc(N2CCN(S(=O)(=O)c3ccc(C)c(C)c3)CC2)c2ccccc2n1 | 41.1% (inactive)
71 | CC(C)(C)NC(=O)COC(=O)c1cc(Br)ccc1Cl | 12.8% (inactive)
72 | CCOC(=O)c1cnc2ccc(F)cc2c1Nc1ccc2c(c1)OCCO2 | 2.6% (inactive)

Row | Structure (SMILES) | inhibition
73 | O=C(Cc1ccc(-c2ccccc2)cc1)NC(c1ccccc1)c1ccccc1 | -18.2% (inactive)
74 | CCn1c(SCC(=O)Nc2ccc(C)cc2)nc2nc3c(cc2c1=O)CCCC3 | 2.8% (inactive)
75 | CCN1CCCC1CNc1ncnc2c1[nH]c1ccc(F)cc12 (stereo unspecified) | -18.1% (inactive)
76 | COc1ccc(Cn2c(=O)sc3ccccc32)cc1OC | 75.8% (active)
77 | Cc1ccc(NC(=O)c2sc3nc(N)c(C#N)cc3c2N)cc1 | 10.7% (inactive)
78 | COc1ccc(Cl)cc1NC(=O)CNc1ccccc1F | 0.4% (inactive)
79 | CCOC(=O)/C(C#N)=C/c1ccc(N2CCN(Cc3ccccc3)CC2)cc1 | 82.1% (inactive)
80 | O=c1c(Cl)c(NCc2ccc(F)cc2Cl)cnn1C12CC3CC(CC(C3)C1)C2 | -4% (inactive)
81 | Cc1ccc(S(=O)(=O)Nc2ccc3ncccc3c2)cc1 | 75.1% (active)
82 | Cc1ccc(NC(=S)NC(=O)/C=C/c2ccc(Cl)cc2)cc1 | 7.2% (inactive)
83 | CC(=C/c1ccccc1)/C=N/NC(=O)c1cc(C)oc1C | 4.2% (inactive)
84 | O=S(=O)(Nc1ccc(Oc2ncccn2)c(Cl)c1)c1ccc(F)cc1 | -21.1% (inactive)
85 | O=C(CCCCCNC(=O)c1ccccc1)N/N=C/c1ccccc1 | 9.3% (inactive)
86 | Cc1cc(C)c(NC(=O)c2oc3ccccc3c2COc2ccccc2)c(C)c1 | -5.4% (inactive)
87 | O=C(NNC(=S)Nc1ccc(Br)cc1Cl)c1ccco1 | 89.9% (active)
88 | O=C(Nc1ccccc1)c1ccccc1NC(=O)C(F)(F)F | 77.1% (active)
89 | COc1ccc(Cl)cc1NC(=O)[C@@H]1CCCN1C(=O)c1cccs1 | -14.3% (inactive)
90 | CCOc1ccc(/C=N/OCC(=O)NCc2cccs2)cc1 | 9% (inactive)
91 | CCOc1cccc(C(=O)Nc2cccnc2)c1 | -2.2% (inactive)
92 | Cc1ccc(NC(=S)N2CCN(c3ncccn3)CC2)cc1C | -4.4% (inactive)
93 | N#Cc1c(NC(=O)c2ccc(N3CCOCC3)c([N+](=O)[O-])c2)sc2c1CCCC2 | 2.3% (inactive)
94 | Cc1c(C(=O)NCCN2C(=O)S/C(=C\c3cccs3)C2=O)cccc1[N+](=O)[O-] | 7% (inactive)
95 | CCCCc1ccc(NC(=S)N2CCCC(CO)C2)cc1 (stereo unspecified) | -5.8% (inactive)
96 | CC(=O)N1C(C)c2ccccc2C(C)(C)CC12CCCCC2 (stereo unspecified) | -35.8% (inactive)
